According to article PMC4336329 (PLoS ONE, 2015):
The whole screen tested about 310,000 compounds, of which about 2,200 (0.71%) showed an effect of 50% or more. Effects have a minus sign here. This excerpt belongs to a sample that is enriched for strong results.

Target: human ether-à-go-go-related gene (hERG) potassium channel (human, UniProt Q12809)
Assay: primary screen, population patch clamp on CHO cells stably expressing hERG; higher = less effect of the substance

Sequence of human ether-à-go-go-related gene (hERG) potassium channel (Q12809 whole entry, looked up): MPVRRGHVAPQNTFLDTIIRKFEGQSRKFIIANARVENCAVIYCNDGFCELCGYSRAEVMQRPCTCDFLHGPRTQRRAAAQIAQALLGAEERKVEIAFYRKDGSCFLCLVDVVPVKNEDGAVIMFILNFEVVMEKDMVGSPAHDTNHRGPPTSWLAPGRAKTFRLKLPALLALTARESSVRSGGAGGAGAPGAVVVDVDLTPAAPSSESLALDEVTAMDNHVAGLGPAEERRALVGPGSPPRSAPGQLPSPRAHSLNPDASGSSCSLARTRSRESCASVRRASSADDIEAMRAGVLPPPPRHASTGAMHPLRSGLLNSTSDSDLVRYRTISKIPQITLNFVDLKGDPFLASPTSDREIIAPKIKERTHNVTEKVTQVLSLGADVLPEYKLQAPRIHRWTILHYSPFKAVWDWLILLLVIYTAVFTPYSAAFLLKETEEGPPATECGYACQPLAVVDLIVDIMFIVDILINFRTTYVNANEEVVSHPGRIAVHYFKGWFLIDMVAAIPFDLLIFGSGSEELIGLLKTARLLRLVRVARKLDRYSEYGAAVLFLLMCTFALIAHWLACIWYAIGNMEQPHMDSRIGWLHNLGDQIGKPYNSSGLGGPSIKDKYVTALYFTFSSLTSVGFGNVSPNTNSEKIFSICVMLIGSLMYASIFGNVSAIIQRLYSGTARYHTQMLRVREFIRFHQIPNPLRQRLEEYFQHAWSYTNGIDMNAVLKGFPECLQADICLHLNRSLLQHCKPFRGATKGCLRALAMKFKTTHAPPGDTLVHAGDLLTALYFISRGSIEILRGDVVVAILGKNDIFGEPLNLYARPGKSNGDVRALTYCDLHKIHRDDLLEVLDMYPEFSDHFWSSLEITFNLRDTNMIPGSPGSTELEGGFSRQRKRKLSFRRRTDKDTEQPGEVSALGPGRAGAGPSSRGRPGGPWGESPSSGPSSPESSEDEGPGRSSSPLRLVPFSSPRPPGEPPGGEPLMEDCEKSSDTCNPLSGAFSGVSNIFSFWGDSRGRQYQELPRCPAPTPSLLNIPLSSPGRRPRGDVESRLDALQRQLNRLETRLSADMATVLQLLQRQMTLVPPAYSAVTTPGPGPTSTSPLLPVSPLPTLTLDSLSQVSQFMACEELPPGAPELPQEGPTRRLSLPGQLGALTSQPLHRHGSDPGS

Row | SMILES | hERG current change (%, negative = inhibition) at 1uM [%]
1 | CCN(CC(=O)NCc1cccs1)C(=O)/C=C/c1cccc(Br)c1 | -42.3
2 | OCCC1CN(CC#Cc2ccccc2)CCN1C1CCCC1 (stereo not shown) | -7.79
3 | Clc1ccccc1OCCN1CCC(Cc2ccccc2)CC1.O=C(O)C(=O)O | 10.6
4 | C#Cc1ccc(CN2CCN(CCCc3ccccc3)C(CCO)C2)cc1 (stereo not shown) | -14.1
5 | CCOc1ccc(-c2c(C)n(-c3ccc(OCC)cc3)c3[n+]2CCCCC3)cc1.[O-][Cl+3]([O-])([O-])[O-] | -50.8
6 | COC(=O)c1cc(NC(=O)CSc2nnc(N)s2)ccc1Cl | 13.6
7 | Cc1c(C(=O)Nc2ccc(S(=O)(=O)N(C)C3CCN(C)CC3)cc2)oc2ccccc12 | 3.99
8 | c1ccc(-n2nnnc2-n2ccnc2)cc1 | 2.97
9 | O=C(ONC1=NCCCCC1)c1cccc([N+](=O)[O-])c1 | 11.8
10 | Cc1cc(C)nc(N2CCC(C(=O)NCc3ccccc3F)CC2)n1 | 1.75
11 | O=C(N/N=C/c1ccc(-c2cccc([N+](=O)[O-])c2)o1)[C@H]1C[C@@H]1c1ccccc1 | 3.49
12 | O=C(Oc1ccc2c(c1)CCC2)N1CCOCC1 | 11.3
13 | CCN1/C(=C/c2ccc3cccc(C)c3[n+]2CC)Sc2ccccc21.[I-] | -76.4
14 | NS(=O)(=O)c1ccc(NC(=O)CSc2nc(Nc3ccccc3)nc(N3CCOCC3)n2)cc1 | 24.9
15 | COc1ccc2nc(SCC(=O)Nc3ccc(S(=O)(=O)N4CCCC4)cc3)c(C#N)cc2c1 | -3.01
16 | Cl.Clc1ccc(CN2C3=NCCCN3c3ccccc32)cc1Cl | -51.4
17 | Cc1ccc(-c2cc3ccccc3nc2N2CCOCC2)cc1 | 9.78
18 | COc1ccc(S(=O)(=O)NCc2c(-c3ccccc3)noc2C)c(OC)c1 | 3.4
19 | Cc1ccc(Cl)cc1N1CCN(C(=O)CNC(=O)c2ccc(Br)o2)CC1 | 4.64
20 | COc1ccc(C(=O)NCCc2cccc(Cl)c2)cc1OC1CCN(C(C)=O)CC1 | -6.31
21 | O=C(CCC(=O)Nc1ccccc1)NNC(=O)CCc1ccccc1 | 13.6
22 | Nc1nc(CN2CCN(C(c3ccccc3)c3ccccc3)CC2)nc(Nc2ccccc2)n1 | 10.2
23 | CCN(CC)S(=O)(=O)c1ccc(C2CNC(=O)C2)cc1 (stereo not shown) | -53.8

Row | SMILES | hERG current change (%, negative = inhibition) at 1uM [%]
24 | O=C(CCN1CCN(c2ccccc2)CC1)Nc1ccc(Cl)cc1 | 9.14
25 | CCOc1ccc(OCCN2CCCCC2)cc1.O=C(O)C(=O)O | -4.9
26 | CS(=O)(=O)n1nc(NCc2cccs2)nc1NCc1cccs1 | 10.5
27 | O=S(=O)(c1cccs1)N1CCN(c2ccnc3cc(Cl)ccc23)CC1 | -2.74
28 | Cc1cc([N+](=O)[O-])ccc1NCc1ccccc1 | 4.76
29 | O=C(NCc1ccncc1)c1cc(S(=O)(=O)N2CCOCC2)c(Cl)cc1Cl | 12.6
30 | CCCCn1c(CCNC(=O)CC)nc2ccccc21 | 0.197
31 | [Cl-].[NH3+]CCCn1c(C(=O)c2ccc(Cl)cc2)c2ccc([N+](=O)[O-])cc2[n+]1[O-] | -47.1
32 | O=C(NCCN1CCOCC1)c1ccc(N2CCCC2)c([N+](=O)[O-])c1 | -2.75
33 | COc1ccc(C(=O)NC(=S)N2CCCCC2)cc1[N+](=O)[O-] | 5.8
34 | C/C(=N\NC(=O)c1ccc(CN2CCOCC2)cc1)c1ccc([N+](=O)[O-])cc1 | 10
35 | O=C(O)CCSc1nc2ccccc2n1Cc1ccccc1 | 13.1
36 | CCCCc1c(O)nc2sccn2c1=O | 5.53
37 | O=C(c1ccc(OC2CCN(CCCc3ccccc3)CC2)cc1)N1CCCC1 | -55.2
38 | CCOC(=O)c1[nH]c2ccc(OC)cc2c1NC(=O)OC | 9.33
39 | CCCCCCCN1C(Nc2ccccc2)=NC[C@@H]1Cc1ccccc1 | -79.6
40 | CCn1c(Cc2cccs2)nnc1SCC(=O)c1ccc(C)cc1 | 5.59
41 | O=c1cc(CN2CCN(C/C=C/c3ccccc3)CC2)c2cc(O)ccc2o1 | -86
42 | CCN(CC)CCOC(=O)C(Cc1ccco1)Cc1cccc2ccccc12.O=C(O)C(=O)O (stereo not shown) | -62.8
43 | CCOC(=O)C1CCCN(Cc2nc(N)nc(Nc3ccc(OC)cc3)n2)C1 (stereo not shown) | -67.8
44 | O=C(NC1CC2CCC(C1)N2Cc1ccccc1)c1cccc(F)c1 (stereo not shown) | -17.5
45 | Cc1ccc(Nc2nc(N)nc(CN3CCc4ccccc4C3)n2)cc1 | -31.5
46 | C#CCCOC(=O)N1C2=NC(C(=O)OC)=C(C(=O)OC)[C@@H]3N(C)c4ccc(OC)cc4[C@]23C[C@H]1C(=O)OC | -0.338
